TDP1 cell CPT = DT40-hTDP1 cell growth loss with CPT; Potency, µM (highest dose often 46.2 µM), inactives show at the highest dose activity change, negative = growth inhibition, hits mostly inhibitors; 420,000 tested, 12% active; chicken DT40 Tdp1-/-;hTDP1 cells + 20 nM CPT, ATP luminescence, 48 h; further: potency means the concentration at half of the fitted maximal effect; nearly all actives have a fitted effect of over 55% in size
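Chicken DT40 Tdp1-/- cells stably complemented with human TDP1 were seeded at 400 cells/well in medium containing 20 nM camptothecin, exposed to pin-transferred compounds, and grown at 37 °C for at least 48 hr. Viability was read as ATP luminescence.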
HT1080 IDH1KD tx = kills HT-1080 cells with IDH1 knockdown; AID 686971; 360,000 tested, 2% active; Potency, µM (titrated, usually from 46.1 µM), for the others: at the top dose activity, negative = toxicity, actives largely listed as cytotoxic; HT-1080 IDH1 knockdown viability, ATP luminescence, 48 h;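 further: potency means the concentration at half of the fitted maximal effect; 0% = DMSO wells and -100% = cell-free medium wells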
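After a 2 h attachment period, IDH1KD HT-1080 cells took pin-transferred compound for 48 h at 37 °C; ATP-based luminescence after 10 min room-temperature reagent incubation reported viability.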
DT40 TDP1 no CPT = qHTS for Inhibitors of human tyrosyl-DNA phosphodiesterase 1 (TDP1): qHTS in cells in absence of CPT; DT40 Tdp1-/- hTDP1 cells, no CPT, ATP luminescence, 48 h; Potency, µM (titrated, usually from 46.2 µM), inactives show top-dose activity change, negative = growth inhibition, actives largely listed as inhibitors; 420,000 tested, 15% active; further: potency means the concentration at half of the fitted maximal effect; nearly all actives have a fitted effect of over 55% in size
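Seeded 400 DT40-hTDP1 cells/well (vehicle DMSO, no 20 nM CPT); pinned compounds; ≥48 hr at 37 °C; CellTiter-Glo luminescence as viability measure.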
12-LOX inh = ALOX12 (human) lipoxygenase inhibition. purified 12hLO, xylenol orange hydroperoxide absorbance. AID 1671190. Potency, µM (titrated, usually from 108 µM), inactives show top-dose activity change, negative = inhibition, usual class: inhibitors. 580,000 tested, 1.1% active; further: potency means the concentration at half of the fitted maximal effect
Target sequence (P18054 whole entry, looked up): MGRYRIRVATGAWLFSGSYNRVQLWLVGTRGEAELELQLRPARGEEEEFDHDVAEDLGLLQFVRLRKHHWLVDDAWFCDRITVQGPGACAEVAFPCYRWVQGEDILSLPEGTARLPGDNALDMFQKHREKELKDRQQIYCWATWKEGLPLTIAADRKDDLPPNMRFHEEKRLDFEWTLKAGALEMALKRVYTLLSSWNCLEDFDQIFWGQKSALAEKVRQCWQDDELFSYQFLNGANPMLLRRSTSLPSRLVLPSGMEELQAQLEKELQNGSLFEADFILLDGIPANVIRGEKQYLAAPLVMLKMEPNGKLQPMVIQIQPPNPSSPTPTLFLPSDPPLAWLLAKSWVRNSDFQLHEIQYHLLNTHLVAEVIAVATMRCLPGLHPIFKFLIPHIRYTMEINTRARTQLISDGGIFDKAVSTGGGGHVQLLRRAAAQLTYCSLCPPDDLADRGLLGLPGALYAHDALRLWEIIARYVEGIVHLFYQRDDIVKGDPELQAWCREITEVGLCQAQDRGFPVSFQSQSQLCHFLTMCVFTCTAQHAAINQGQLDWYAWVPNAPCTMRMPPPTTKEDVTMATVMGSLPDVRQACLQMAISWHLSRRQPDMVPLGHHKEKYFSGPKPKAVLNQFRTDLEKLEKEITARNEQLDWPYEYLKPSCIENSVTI
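Purified human 12hLO (150 nM final) in 25 mM Hepes, 0.01% Triton X-100, pH 7.0 was preincubated 15 min at room temperature with compound. Then 40 uM arachidonic acid was added, 30 min. Hydroperoxide was read by Fe-XO absorbance ratio 573/405 nm.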
IL-1B inflam inh = blocks inflammasome-driven IL-1 beta release; THP-1 LPS/ATP IL-1B secretion, AlphaLISA, 16 h; hits give low values; activity change, % at 57.5 µM; 360,000 tested, 4.7% active; AID 743279; in the data active means activity change below about -50%; inconclusive means mostly about -30% to -49%
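Secreted IL-1B measured by AlphaLISA bead assay after 16 h compound exposure of THP-1 cells; compounds (final up to 57.5 uM) added 1 h before LPS (250 ng/mL) and ATP (1.25 mM) stimulation; lower signal means less secretion.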
HT1080NT lethal = kills 2HG-producing HT-1080-NT fibrosarcoma cells | 360,000 tested, 1.6% active | AID 686970 | HT-1080-NT fibrosarcoma viability, CellTiter-Glo ATP luminescence, 48 h | Potency, µM (highest dose often 46.1 µM), for inactives: top-dose activity, negative = less viability, usual class: cytotoxic;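 further: NT is the 2HG producing partner of a matched IDH1 knockdown line; potency means the concentration at half of the fitted maximal effect; 0% = DMSO-treated cells and -100% = media-only wells without cells; nearly all actives have a fitted effect of over 55% in size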
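Viability by CellTiter-Glo luminescence after 48 h compound exposure at 37C of HT-1080-NT cells (750/well, RPMI, 5% FBS). % activity scaled between DMSO wells and medium-only wells, then curve-fitted and categorized by curve class.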
Starred values were filed as active, the others as inactive; u = inconclusive; x = not tested or not shown; [ ] = another dose, or the depositor's remark. Only a selection was taken, and hits are over-represented in it overall. Unless noted, the call rests on the fitted dose curve; in most records, active means well fitted curve in the direction sought with a large enough effect; inconclusive means small, poorly fitted or top-dose-only effect, or another doubt; inactive means no such curve, though single readings can be large; an effect the other way counts as inactive or inconclusive. Unless noted, on the % scale 0 is the no-effect control and ±100 the full control effect.

SMILES | TDP1 cell CPT | HT1080 IDH1KD tx | DT40 TDP1 no CPT | 12-LOX inh | IL-1B inflam inh | HT1080NT lethal
CCOc1ncccc1C(=O)Nc1ccc(OC)c(S(=O)(=O)N2CCCCC2)c1 | u | 4% | u | 6% | 0 | 10%
CN(C)/C=C\C(=O)C1CC1 | x | x | x | -8% | x | x
O=C(CSCC(=O)c1ccc([N+](=O)[O-])cc1)c1ccc([N+](=O)[O-])cc1 | 21µM* | 0% | u | x | 9 | -3%
CC(=O)c1ccc(-c2ccc(C(=O)O)o2)cc1 | x | x | x | -6% | x | x
COc1ccc(C(c2c(O)ccc3ccccc23)N2CCOCC2)c(OC)c1 (stereo not drawn) | u | u | 29µM* | u | 0 | -8%
O=C(N/N=C\c1cc(Cl)ccc1O)c1ccc(S(=O)(=O)N2CCCCC2)cc1 | 0.65µM* | 2.3µM* | 0.73µM* | 3% | 62 | 7.3µM*
O=C(Cn1ncc2ccccc2c1=O)Nc1cc(F)cc(F)c1 | x | x | x | -25% | x | x
COc1ccc(OC)c(NC(=O)c2c(NCc3ccc(OC)c(OC)c3)sc3c2CCC3)c1 | 15µM* | x | 16µM* | u | x | x
CCN(CC)C(=O)CN1C(=O)C(=O)c2ccccc21 | -13% | 5% | 0% | -13% | 10 | 19%
CCn1cc(C(=O)NC2CCCc3c2cnn3-c2cccc(C)c2C)cn1 (stereo not drawn) | x | x | x | -1% | x | x
CCc1ccc(NC(=O)CC2C(=O)N(c3cccc(OC)c3)C(=O)N2Cc2ccco2)cc1 (stereo not drawn) | u | x | u | -25% | x | x
CCCC(C(=O)NC1CCCC1)N(Cc1ccc2c(c1)OCO2)C(=O)c1snc(C(N)=O)c1N (stereo not drawn) | u | -3%[9.24 µM] | u | -15% | -53* | -19%
Cc1ccc(Nc2c(-c3ccc(O)cc3)nc3cccc(C)n23)cc1 | 23µM* | x | u | -18% | x | x
COC(=O)c1ccc(-c2nc3ccc(C)cc3o2)cc1 | 10µM* | u | 8.2µM* | 4% | -16 | -10%
Nc1ccc(O)cc1 | 7.7µM* | x | 12µM* | u | x | x
CC(C)(C)CNC(=O)C1(C)CCN1C(=O)Cc1ccc(-c2ccccc2)cc1 (stereo not drawn) | 23µM* | u | 18µM* | 3% | 3 | -21%
CCOc1ccc(Nc2ncnc3onc(-c4ccc(Cl)cc4)c23)cc1 | u | x | u | -26% | x | x
COc1ccc(Cl)cc1-c1cc(C(=O)NCc2ccc(C(F)(F)F)cc2)[nH]n1 | 4.6µM* | -5% | 7.3µM* | 16% | -19 | 0%
COc1cccc(N2CCN(Cc3nnc(-c4ccc5c(c4)OCO5)o3)CC2)c1 | 1% | x | -27% | 0% | x | x
CCC(=O)NCC1Cn2cccc2C(=O)N1Cc1ccccc1 (stereo not drawn) | x | x | x | 14% | x | x
O=C(CCN1C(=O)/C(=C\c2ccccc2Cl)SC1=S)Nc1cccnc1 | -15% | 12% | u | -2% | -52* | 8%
O=C1N[C@@H](Cc2ccccc2)C(=O)N2[C@H]1C[C@]1(Br)c3ccccc3N(S(=O)(=O)c3ccc(F)cc3)[C@H]21 | 18µM* | 2% | u | u | -2 | -1%
Cn1cnc2ccc([N+](=O)[O-])cc2c1=O | -8% | 2% | 1% | -13% | 24 | -1%
CCCCNc1nc2c(c(=O)n(Cc3ccc(Cl)cc3)c(=O)n2C)n1C | 21µM* | x | 16µM* | u | x | x
COc1ccccc1C(=O)N1CCC(CCOc2ccc(C)cc2)C1 (stereo not drawn) | x | x | x | 0% | x | x

Compound activity deposited in PubChem BioAssay by National Center for Advancing Translational Sciences (NCATS).
